PubChem BioAssay (NCI)
Values joined by “and” are separate entries in the source; they are usually repeats but may differ in a detail not shown here. Equal entries are not always repeated. This is part of a sample that, as a whole, favours compounds with a hit. Of some 83,000 tested, about 20% had one in any assay.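 Interpretation: 100, growth as untreated; towards 0, rising growth inhibition; 0, no net growth; 0 to -100, cell death. Compounds scoring below 10 were considered active.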 Active and inactive are the calls of the source.

Tests used:
Assay in all cases: NCI-60 one-dose screen, 48 h (100 = growth as untreated, 0 = no growth, -100 = all killed)
Details in all cases: 10 µM unless noted
[1] = tested on: T-47D breast
[2] = tested on: BT-549 breast
[3] = tested on: MDA-MB-435 melanoma
[4] = tested on: SW-620 colon
[5] = tested on: MCF7 breast
[6] = tested on: HCT-116 colon
[7] = tested on: HCC-2998 colon
[8] = tested on: KM12 colon
[9] = tested on: MDA-MB-468 breast

Measured: growth

Cc1ccc(C2CC(c3ccc(NC(=O)Nc4ccccc4)cc3)=NN2c2ccc(S(N)(=O)=O)cc2)cc1 (centres undefined)
active: [1] -74.7% | [2] -79.6% | [3] -91.8% | [4] -83.4% | [5] -82.4% | [6] -74.4% | [7] -75.4% | [8] -50% | [9] -93.4%

N#CC1=C(c2cccs2)Nc2c(c(-c3ccccc3)nn2-c2ccccc2)C12C(=O)Nc1ccc(Cl)cc12 (centres undefined)
active: [2] -21.7% | [9] -22.1%
inactive: [1] 11% | [3] 41.2% | [4] 21.3% | [5] 15.1% | [6] 11.5% | [7] 26.1% | [8] 15.3%

CN(C)c1nc(NCCNS(=O)(=O)c2ccc(C(=O)/C=C/c3ccccc3)cc2)nc(N2CCOCC2)n1
inactive: [1] 73.1% | [2] 94.3% | [3] 83.3% | [7] 89.4% | [9] 52.1%
active: [4] -11.3% | [5] -4.51% | [6] -28.5% | [8] -11.1%

CC[C@]12C=CCN3CC[C@@]4(c5ccc(OC)cc5N(C)[C@H]4[C@@](O)(C(=O)OC)[C@@H]1OC(=O)CCCC[P+](c1ccc(F)cc1)(c1ccc(F)cc1)c1ccc(F)cc1)[C@@H]32
inactive: [1] 12.8% | [4] 36.9% | [6] 23.4% | [7] 19.4% | [8] 16%
active: [2] -23.5% | [3] -16% | [5] 5.18% | [9] -74.6%

CC1(C)CC(=O)C2=C(C1)OC(N)=C(c1nc3ccccc3[nH]1)C2c1ccc(Cl)cc1 (centres undefined)
inactive: [1] 72.3% and 117% | [2] 57.5% and 123% | [3] 60.5% and 109% | [4] 81% and 104% | [5] 56.4% and 93.7% | [6] 63.4% and 103% | [7] 76.9% and 111% | [8] 36.7% and 100% | [9] 47.3% and 103%

CN(C)c1nc(NCCNS(=O)(=O)c2ccc(C(=O)/C=C/c3ccc(C(F)(F)F)cc3)cc2)nc(N2CCOCC2)n1
active: [1] -61.2% | [2] -20.8% | [3] -59.4% | [4] -76.7% | [5] -84.5% | [6] -91.4% | [7] -97.6% | [8] -80.7% | [9] -96.1%

Oc1cncc(-c2ccc3ncnc(N4CCc5cc(F)c(Cl)cc54)c3c2)c1
inactive: [1] 41.9% | [2] 73.1% | [3] 69.6% | [4] 62.8% | [5] 35.3% | [6] 48.8% | [7] 51.7% | [8] 61.4% | [9] 48.2%

CS(=O)(=O)c1ccc(-n2nc(C(=O)NCc3ccccc3)cc2-c2ccc(Cl)cc2)cc1
inactive: [1] 66.6% | [2] 143% | [3] 91.7% | [4] 99.8% | [5] 70.1% | [6] 69.6% | [7] 99.4% | [8] 89.2% | [9] 86.7%

COc1ccc(C(=O)c2c(N)c(C#N)cn2-c2ccc([N+](=O)[O-])cc2)cc1
inactive: [1] 90.1% | [2] 113% | [3] 81.1% | [4] 105% | [5] 95.1% | [6] 106% | [7] 101% | [8] 105% | [9] 109%

CN(C)CCOc1ccc(C(=O)C2[C@H](c3ccc(Cl)cc3)[C@@H](c3ccccc3)NC23C(=O)Nc2ccc(Cl)cc23)cc1 (some centres undefined)
active: [1] -81.7% | [2] -97.6% | [3] -96.2% | [4] -87.2% | [5] -81.5% | [6] -91% | [7] -91.8% | [8] -67.1% | [9] -92.3%

CCCSc1nnc(-c2c(C)nc3sccn23)o1
active: [9] -22.9%
inactive: [1] 21.2% | [2] 109% | [3] 105% | [4] 104% | [5] 23% | [6] 95.7% | [7] 105% | [8] 96.2%
